Reference: PubChem BioAssay (EPA / NIEHS)
Activity calls are given as the source filed them. Rule for the calls: active = hit-call score of the fitted dose curve at least 0.9, where 1 is the maximum; inactive = score below 0.9.

Experiment: BSK_LPS_PGE2: BioMAP Diversity Plus: LPS Assay for Prostaglandin E2 (PGE2) Biomarker Activity (AID 2283082)
Details: primary human HUVEC with PBMC; actives raise or lower the signal
Experimental: BSK_LPS is a cell-based, multiplexed-readout assay that uses umbilical vein endothelium and peripheral blood mononuclear cells, a human vascular primary cell co-culture, with measurements taken at 24 hours after chemical dosing in a 96-well plate.BSK_LPS_PGE2 is an assay component measured in the BSK_LPS assay. It measures PGE2 antibody related to regulation of gene expression using ELISA technology.Data from the assay component BSK_LPS_PGE2 was analyzed into 1 assay endpoint. This assay endpoint, BSK_LPS_PGE2, was analyzed with bidirectional fitting relative to DMSO as the negative control and baseline of activity. Using a type of binding reporter, gain or loss-of-signal activity can be used to understand changes in the signaling as they relate to the gene PTGER2. Furthermore, this assay endpoint can be referred to as a primary readout, because this assay has produced multiple assay endpoints where this one serves a signaling function. To generalize the intended target to other relatable targets, this assay endpoint is annotated to the gpcr intended target family, where the subfamily is rhodopsin-like receptor.
The levels of cell surface (or secreted, indicated by the prefix "s") biomarker endpoints were measured by ELISA. Overt cytotoxicity to cells in confluent adherent cultures (all systems other than the BT system) was assessed by measuring total protein levels using sulforhodamine B (SRB) staining in parallel cultures at the time of biomarker measurements, indicated as SRB endpoints. For proliferation assays for adherent cell types, individual cell types are cultured at sub-confluence and relative cell numbers quantified by SRB staining at time points optimized for each system (48 h: 3C and CASM3C systems; 72 h: BT and HDF3CGF systems; 96 h: SAg system). SRB was performed by staining cells with 0.1% SRB after fixation with 10% TCA and reading wells at 560 nm.Viability and proliferation of PBMC (T cells) was quantified by Alamar Blue reduction for the SAg and BT systems. For PBMC viability (referred to as PBMC Cytotoxicity within the assay endpoint names), cells were plated (75,000/well in a 96-well plate) and then chemical samples added for 1 h before addition of activators, SEB and TSST-1 (20 ng/mL final concentration each). Cells were incubated for 90 h. Then, Alamar Blue (20 uL/well) (Invitrogen, Cat DAL1100) was added for 6 h, and the plates were read with a fluorescence microplate reader at 546/580 nm (excitation/emission). For PBMC proliferation, cells were plated and activated as above but incubated for only 16 h prior to addition of Alamar Blue. Plates were read after 6 h.

Structure (SMILES)	AC50	outcome
Cc1ccc(C(C)(C)C)c(O)c1	3.09 µM (active)	–
CC(=O)OC1CC(C)OC(C)O1 (stereo not given)	–	inactive
C=CCCCCCCCCCCCC	–	inactive
CC(COCC(C)OC(=O)c1ccccc1)OC(=O)c1ccccc1 (stereo not given)	–	inactive
Cc1cn([C@H]2C=C[C@@H](CO)O2)c(=O)[nH]c1=O	–	inactive
CCc1cc(C2=C(C(=O)O)N(c3ccccc3C(F)(F)F)S(=O)(=O)c3ccccc32)cc2c1OCO2	–	inactive
O=C(O)CN(CC(=O)O)CC(=O)O	–	inactive
CC(=O)[C@@]1(O)CC[C@H]2[C@@H]3CCC4=CC(=O)CC[C@]4(C)[C@H]3CC[C@@]21C	–	inactive
Cc1occc(=O)c1O	–	inactive
O=NO	–	inactive
Nc1nc(Cl)nc2c1ncn2[C@H]1C[C@H](O)[C@@H](CO)O1	–	inactive
CCN(CC)CCOc1ccc(C(=C(Cl)c2ccccc2)c2ccccc2)cc1	8.26 µM (active)	–
O=C(O)c1[nH]n(-c2ccc(S(=O)(=O)O)cc2)c(=O)c1N=Nc1ccc(S(=O)(=O)O)cc1	–	inactive
C/C=C/c1ccc(OC)cc1	–	inactive
CCCC[C@H]1CN(CC2CCOCC2)C(=O)OC12CCN(C1(C)CCN(C(=O)c3c(C)ncnc3C)CC1)CC2	–	inactive
O=C(NS(=O)(=O)/C=C/c1cccs1)c1ccc(F)cc1Br	–	inactive
CCCCC(CC)COP(=O)(OCC(CC)CCCC)OCC(CC)CCCC (stereo not given)	–	inactive
CCCCCCCCCC[N+](C)(C)[O-]	–	inactive
COC(=O)CCCC(=O)OC	–	inactive
CN(C)CCCN(C)CCCN(C)C	–	inactive

Structure (SMILES)	AC50	outcome
O=C(Oc1ccccc1)c1cccc(C(=O)Oc2ccccc2)c1	–	inactive
CCCCCCC(C=O)=Cc1ccccc1	15.3 µM (active)	–
COC(=O)CCC(=O)OC	–	inactive
CC(C)NCC(O)c1ccc(O)c(O)c1 (stereo not given)	–	inactive
O=C1c2c(O)cccc2Cc2cccc(O)c21	–	inactive
NCCOCCOCCN	–	inactive
COC(=O)[C@H]1[C@H]2C[C@@H]3c4[nH]c5cc(OC)ccc5c4CCN3C[C@H]2C[C@@H](OC(=O)c2cc(OC)c(OC)c(OC)c2)[C@@H]1OC	–	inactive
CCCCCCCCCCCCCCOS(=O)(=O)O	–	inactive
O=[Si]=O	–	inactive
S=c1[nH]c2ccccc2s1	12.9 µM (active)	–
CC(=O)S[C@H](C(=O)N[C@H]1Cc2ccccc2[C@H]2CCC[C@@H](C(=O)O)N2C1=O)C(C)C	–	inactive
CSc1ccc(Oc2ccc(S(N)(=O)=O)cc2CN(C)C)cc1C	–	inactive
c1ccc2occc2c1	–	inactive
Cn1cnc2c1c(=O)[nH]c(=O)n2C	–	inactive
CN(C)C(=O)NC1(c2ccccc2)CCN(CC[C@@]2(c3ccc(F)c(F)c3)CN(C(=O)c3ccccc3)CCO2)CC1	–	inactive
CC(=O)OCC(COC(C)=O)OC(C)=O	–	inactive
O=C1CCCCC1	–	inactive
OCC(CO)n1cnc(-c2ccc(F)cc2)c1-c1ccnc(Oc2ccccc2)n1	0.356 µM (active)	–
O=C1OC(c2ccc(O)cc2)(c2ccc(O)cc2)c2ccccc21	–	inactive
NC=O	–	inactive
